tim10-1 inh = inhibits growth of tim10-1 mutant yeast. S. cerevisiae tim10-1 ts strain growth, BacTiter-Glo, 24 h. inhibition, % at 20 µM. actives 2.2% (n = 330,000);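 active means inhibition of at least 40%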;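 further: mutant grown at 25 °C; 0% = DMSO wells with yeast and 100% = wells holding no yeast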
NALP1 yeast inh = inhibitors of NALP1 inflammasome in yeast; AID 2071; inhibition, % at 10 µM; S. cerevisiae NALP1/ASC/caspase-1 growth, X-gal OD620, 72 h; actives 0.61% (n = 280,000); in the data active means inhibition mostly above about 24%, no sharp cut-off; inactive means mostly below about 32%
TIM10 inh = TIM10 yeast growth inhibition | S. cerevisiae TIM10 strain growth, BacTiter-Glo luminescence, 24 h | inhibition, % at 10 µM | actives 1.4% (n = 330,000);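 active means inhibition of 40% or more at the single tested concentration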;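 further: wild-type TIM10 isogenic control strain grown at permissive 25 °C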
NALP3 yeast inh = NALP3 inhibition in yeast; Yeast reconstituted NLRP3/ASC/caspase-1, beta-gal luminescence, 24 h; AID 2825; inhibition, % at 10 µM; actives 0.39% (n = 330,000);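 active means inhibition of 50% or more; inactive means inhibition below 50%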;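 further: plate controls were induced DMSO wells for no effect and uninduced yeast grown without galactose for full effect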
tim23-1 inh = growth inhibitors of tim23-1 mutant yeast. S. cerevisiae tim23-1 growth, BacTiter-Glo luminescence, 24 h. inhibition, % at 20 µM. actives 1.3% (n = 330,000);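 active means growth inhibition of the mutant yeast at or above 50%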;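 further: temperature-sensitive mutant grown at 25 °C; plate controls were DMSO-treated mutant yeast for no effect and medium wells lacking yeast for full effect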
TIM10 conf = confirmation of TIM10 yeast growth inhibitors; inhibition, % at 10 µM; AID 463215; actives 63% (n = 4,600); S. cerevisiae tim10 strain growth, BacTiter-Glo luminescence, 24 h; shares compounds with TIM10 inh;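 active means inhibition of yeast growth at or above a set limit in either of two replicates at 10 µM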;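 further: this counterscreen used the strain with wild-type TIM10; 0% = yeast with DMSO and 100% = medium wells lacking yeast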
* = called active by the depositor; x = not tested or not shown. Compounds with a hit are over-represented: about 4% of the library has one in this group of screens.

SMILES	tim10-1 inh	NALP1 yeast inh	TIM10 inh	NALP3 yeast inh	tim23-1 inh	TIM10 conf
COc1ccc(-c2nn3c(-c4ccco4)nnc3s2)cc1OC	38.7	8.4	45.3*	0.9	20.4	-9.8
N/C(=N\OC(=O)COc1ccc2ccccc2c1)c1ccncc1	11.4	7.8	18.4	29.7	-1.8	x
COc1ccc(C)cc1N(C(=O)c1ccccc1)c1nc2ccccc2s1	19.9	22.6	30.2	14.9	32.0	x
Cc1[nH]nc(N=CC2=C(O)CC(C)(C)CC2=O)c1-c1ccc(Cl)cc1	36.3	8.3	40.8*	1.3	21.2	30.5*
CCn1c(N2CCN(S(=O)(=O)c3ccc(F)cc3)CC2)nc2ccccc21	22.9	4.2	17.4	28.5	39.8	x
C=CCNC(=S)N/N=C(\C)c1cccc(OC)c1	26.7	1.4	40.6*	-1.4	43.7	19.6
S=C(NCCc1ccccc1)N/N=C/c1cccs1	32.8	x	41.4*	18.3	41.9	38.5*
Clc1ccccc1C1CC(c2ccccc2)Nc2ncnn21 (centres undefined)	9.0	27.0	2.6	3.6	20.9	x
O=C1CCCN1CN(C(=O)c1ccccc1)c1ccccc1	-3.0	18.8	18.0	-0.3	12.2	x
CC(C)N(Cc1ccccc1)C(=O)COC(=O)c1ccc2c(c1)OCCO2	21.9	2.5	-5.4	22.7	-12.2	x
COc1ccc(C(=S)N2CCOCC2)cc1OC(=O)c1cccc([N+](=O)[O-])c1	35.8	-9.0	40.7*	14.9	24.6	23.3
Cc1ccc(S(=O)(=O)/N=C/c2cc(Br)ccc2O)cc1	10.4	-1.8	13.3	-4.8	35.7	x
CCC(CC)NC(=O)c1cc(S(=O)(=O)N2CCCCC2)ccc1N1CCOCC1	0.0	x	-4.4	2.1	8.3	x
Cc1ccc(N2C(=O)c3cccc(Oc4ccc(Cl)cc4)c3C2=O)c(C)c1	22.9	26.9	41.7*	-9.4	29.0	23.6
O=S(=O)(Cc1ccc(Cl)cc1)N1CCN(Cc2ccc3c(c2)OCO3)CC1	-3.9	11.5	-24.4	25.7	-19.5	x
O=[N+]([O-])c1cc(CN2CCOCC2)c2cccnc2c1O	x	-1.9	x	x	x	x
CNc1nc(N)c([N+](=O)[O-])c(Nc2ccccc2OC)n1	27.0	8.4	43.7*	31.0	32.8	52.2*
Cc1ccc(NC(=O)C/C(N)=N/OC(=O)Nc2cccc(Cl)c2)cc1	35.9	x	40.3*	25.1	11.2	24.2
COC(=O)c1ccc(COC(=O)CCC(=O)c2cccs2)cc1	22.4	13.3	-10.3	28.5	15.7	x
COc1ccc(CCN2C(=O)CC(NNC(=O)c3ccccc3Br)C2=O)cc1OC (centres undefined)	11.4	11.6	1.3	-6.8	9.6	x
Cc1ccc(C)c(-n2[nH]c3c4c(ccc3c2=O)C(=O)c2ccccc2C4=O)c1	25.5	7.3	52.7*	20.8	46.4	73.2*
Cc1cc(C)cc(C(=O)NC(=S)Nc2ccc(Cc3ccncc3)cc2)c1	19.2	9.4	47.1*	19.1	33.6	8.6
O=C(Oc1ccc(-c2nnco2)cc1)C1CCN(C(=O)c2ccc(F)cc2)CC1	14.2	15.6	15.5	10.9	8.8	x
c1ccc(/N=C2\N=C(Nc3ccccn3)c3ccccc32)nc1	33.4	x	45.8*	20.7	47.8	29.2
Cc1ccc([N+](=O)[O-])cc1-c1[nH]c(-c2ccc(O)c(O)c2)nc1-c1ccccc1	28.2	-1.2	9.2	3.6	-9.9	x
SMILES	tim10-1 inh	NALP1 yeast inh	TIM10 inh	NALP3 yeast inh	tim23-1 inh	TIM10 conf
COc1ccccc1CCCNC(=O)C1CCC(=O)N(CCc2cccc(F)c2)C1 (centres undefined)	2.2	-3.0	5.8	13.7	0.8	x
Cc1ccc2nc(N3CCN(Cc4ccc(F)cc4)C3=O)c(C)cc2c1	22.4	11.4	46.3*	26.0	3.1	60.1*
COc1ccc(Sc2nnc(Cc3ccccc3)c3ccccc23)cc1	31.2	-6.1	28.4	9.0	22.8	x
CCc1cc(-c2n[nH]c(=S)n2C(C)c2ccccc2)cs1 (centres undefined)	26.0	x	41.4*	0.2	39.6	19.5
CCc1cc2c(=O)c(-c3nc4ccccc4[nH]3)coc2cc1OC(=O)N1CCOCC1	16.8	28.1	57.2*	36.0	19.4	62.4*
C[C@]12C(=O)N(c3ccc(F)cc3)C(=O)N1[C@H]1c3ccccc3OC[C@@H]1[C@H]2c1ccccc1	25.9	x	43.7*	5.9	34.3	42.6*
CCn1cc(/C=C(\NC(=O)c2cc(OC)c(OC)c(OC)c2)C(=O)NCCN2CCOCC2)c2ccccc21	14.0	14.8	97.4*	5.5	-4.2	0.0
CCN(CC)S(=O)(=O)c1cccc(C(=O)Nc2cc(C)cc(C)c2)c1	34.0	4.2	30.5	5.1	-13.0	x
CC1CCCCC1NC(=O)CCNS(=O)(=O)c1cc(Br)cnc1N (centres undefined)	19.6	8.8	12.6	15.5	5.0	x
Cc1cc(C)cc(C(=O)NC(CC(N)=O)c2ccc(N3CCN(c4ccccc4)CC3)c([N+](=O)[O-])c2)c1 (centres undefined)	-0.8	16.6	48.6*	8.0	5.7	-5.4
CN(CCc1ccccn1)C(=O)Nc1ccc(Cl)cc1	8.9	15.4	-21.2	9.3	0.5	x
N/C(=N\OC(=O)c1cccc(Br)c1)c1ccccn1	33.1	15.4	59.1*	30.0	46.8	41.9*
CC(=O)Nc1cccc(Oc2nc(-c3ccccn3)nc3ccccc23)c1	36.4	-0.8	44.8*	5.2	27.6	33.0*
CCc1nc2c(cnn2-c2ccc(Cl)cc2)c(=O)n1-c1ccc(OC)cc1	6.5	18.0	41.6*	-5.5	6.0	16.4
Cc1cc(=O)oc2cc(OCc3ccc(C(=O)N4CCN(c5ccc([N+](=O)[O-])cc5)CC4)cc3)ccc12	x	35.8	x	x	x	x
COc1ccc(Br)cc1C(=O)Nc1cccc(C)c1	4.3	5.7	-11.3	28.1	3.7	x
Cc1cc(N/N=C/c2c[nH]c3ccccc23)c2ccccc2n1	33.7	7.2	53.5*	16.9	39.2	33.8*
CCOc1ccccc1NC(=O)C1COc2ccccc2O1 (centres undefined)	26.4	-8.2	0.6	26.4	33.1	x
COc1cccc(NC(=O)Nc2ccc(Cc3ccncc3)cc2)c1	33.2	18.6	43.7*	16.4	26.2	-1.8
O=[N+]([O-])c1ccc2c(c1Nc1ccccc1Cl)=NC1(CCCCC1)N=2	15.2	-17.1	12.1	26.5	25.0	x
COc1cccc(N2CCN(C(=O)c3ccc4nc(N5CCC(C)CC5)sc4c3)CC2)c1	31.0	x	41.6*	16.5	39.1	41.9*
O=C(CCCN1C(=O)/C(=C\c2cccc(Br)c2)SC1=S)Nc1cccnc1	35.5	-11.0	44.8*	19.9	36.9	29.0
O=C(CN1C(=O)NC2(CCc3ccccc32)C1=O)c1ccc(Cl)cc1 (centres undefined)	5.7	x	-5.3	4.2	26.0	x
Cc1ccc2cc3cc(C(=O)N4CCCCC4C)oc3nc2c1 (centres undefined)	32.4	3.4	50.4*	17.6	40.4	-29.9
COc1ccccc1-n1cnc2c(c1=O)c1nc3ccccc3nc1n2-c1ccc(C)cc1	39.1	20.0	46.2*	-4.2	33.5	20.8
COCCn1c(-c2cc(OC)c(OC)c(OC)c2)nc2oc3ccccc3c(=O)c2c1=O	0.0	19.6	-5.8	20.7	10.4	x

Source: PubChem BioAssay
